Common to all, as to test: NCI-60 one-dose screen, 48 h (100 = growth as untreated, 0 = no growth, -100 = all killed)
Common to all, as to conditions: 10 µM unless noted

Assay [1] concerns DU-145 prostate.
For assay [2], the system named is K-562 leukemia.
For assay [3], the system named is MALME-3M melanoma.
The test system of assay [4] is MDA-MB-231 breast.
In assay [5] the test system is RXF 393 renal.
For assay [6], the system named is SF-268 CNS.
Assay [7] deals with SF-295 CNS.
In assay [8] the test system is SF-539 CNS.
Assay [9] relates to UACC-257 melanoma.
The subject of assay [10] is M14 melanoma.
The subject of assay [11] is HT29 colon.
Assay [12] deals with SNB-75 CNS.
The test system of assay [13] is SNB-19 CNS.
Assay [14] deals with U251 CNS.
Assay [15] has as its system PC-3 prostate.
For assay [16], the system named is SK-MEL-5 melanoma.
Assay [17] concerns UACC-62 melanoma.
For assay [18], the system named is LOX IMVI melanoma.
The subject of assay [19] is SK-MEL-28 melanoma.
Assay [20] deals with HCT-15 colon.

Compounds without any hit were thinned out: in the full panel of roughly 83,000, 20% have a hit.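 Compound tested at a single concentration for 48 hours in 96-well plates; a percent growth value below 10 was scored as active.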 A number with no mark means an inactive call. Calls of active or inactive are those of the source.

Take `C[C@]12CCc3c(ccc4cc(O)ccc34)[C@@H]1CC[C@H]2O`: the growth was 104% in assay [1]; 94.9% in [2]; 101% in assay [3]; 88.3% in assay [4]; 97.2% in assay [5]; 91.4% in [6]. For the same compound, the growth in [7] is 84.9%; in assay [8], 91%; in assay [9] it was 102%; in assay [10], 101%; in [11], 104%; in assay [12], 89.2%. The growth in [13] is 87.2%; in [14], 101%; in [15], 88.8%; in assay [16] it was 101%; in assay [17] it was 61.4%; in assay [18], 96.4%. Also, the growth in [19] was 99.3%.
With `Nn1c(Nc2ccc(S(=O)(=O)Nc3ncccn3)cc2)nnc(/C=C/c2c(O)ccc3ccccc23)c1=O`, the growth in [1] was 99.7%; in assay [2] it was 85.2%; in assay [3] it was 94.2%; in assay [4] it was 71.4%; in [5] it was 106%; in assay [6] it was 84.7%. For the same compound, the growth in assay [7] was 100%; in assay [8] it was 102%; in [9], 94.4%; in [10], 97.5%; in [20] it was 91.3%; in assay [11], 105%. Moreover, the growth in [13] was 96.8%; in assay [14], 85.8%; in assay [15], 75.4%; in [16] it was 88.2%; in assay [17] it was 84.3%; in assay [18], 84.3%. The growth in [19] was 112%.
Consider `C=C(C)[C@@H]1CC[C@]2(C(=O)OC)CC[C@]3(C)[C@H](CC[C@@H]4[C@@]5(C)CC/C(=N\OCCC(=NCCC#N)NOCCC#N)C(C)(C)[C@@H]5CC[C@]43C)[C@@H]12`, for which the growth is 27.5% [100 µM] in [1]; 5.42% [100 µM] (active) in assay [2]; 25.3% [100 µM] in assay [3]; 5.09% [100 µM] (active) in assay [4]; -43.1% [100 µM] (active) in assay [5]; 29.1% [100 µM] in [6]. Also, the growth is 36.6% [100 µM] in [7]; -2.29% [100 µM] (active) in assay [8]; 8.82% [100 µM] (active) in assay [9]; 26.6% [100 µM] in assay [10]; 34.3% [100 µM] in assay [20]; 3.88% [100 µM] (active) in assay [11]. Besides, the growth in assay [13] is 28.9% [100 µM]; in [14], -39.7% [100 µM] (active); in assay [15], 4.49% [100 µM] (active); in assay [16], -84.7% [100 µM] (active); in assay [17], -25.8% [100 µM] (active); in assay [18] it was 14.6% [100 µM]. The growth in assay [19] was 29.2% [100 µM].
For `C=CCCC1(C)NC(=O)NC1=O` (configuration not stated), the growth in assay [1] was 102%; in [2], 83.3%; in [3], 111%; in [4], 101%; in assay [5], 121%; in assay [6] it was 98%. For the same compound, the growth in assay [7] is 95.7%; in assay [8], 104%; in [9] it was 104%; in assay [10], 98.1%; in [11] it was 93.2%; in assay [12] it was 89.3%. In addition, the growth in assay [13] was 99.6%; in [14], 103%; in [15], 86.5%; in assay [16] it was 104%; in assay [17], 99.2%; in assay [18], 93.7%. Further, the growth in assay [19] is 106%.
On to `Cn1cc(-c2nnc(-c3cn(C)c4ncc(Br)cc34)s2)c2cc(Br)ccc21`, for which the growth in assay [1] is 95.4%; in assay [2] it was 97.8%; in assay [3] it was 78.1%; in assay [4], 67.2%; in [5] it was 118%; in [6], 90.9%. Also, the growth in assay [7] is 103%; in [8] it was 81.5%; in [9], 92.5%; in assay [10], 97%; in assay [20], 98.4%; in assay [11], 100%. Further, the growth in [13] was 94.9%; in assay [14], 85.2%; in assay [15], 90.3%; in assay [16], 93.1%; in assay [17], 86.7%; in assay [18] it was 95.8%.
As to `Cc1ccc2c(c1)C(C)Cc1c(Cl)ncnc1N2C` (configuration not stated), the growth in assay [1] was 79.8%; in [2], 30.9%; in [3], 14.6%; in assay [4], -31.9% (active); in assay [5] it was 4.04% (active); in assay [6] it was 22.6%. Moreover, the growth in assay [7] was 18.4%; in [8], 29%; in [9], 20.1%; in [10] it was 15.1%; in [20], 8.93% (active); in assay [11], -8.76% (active). Moreover, the growth was 30.4% in assay [13]; 17.9% in [14]; 14.1% in [15]; -86.7% (active) in [16]; 7.38% (active) in assay [17]; -58.1% (active) in [18]. Moreover, the growth in assay [19] is 27.1%.
On to `Cc1ccc(S(=O)(=O)n2cc(C(=O)C(=O)N3CCCCC3)c3ccccc32)cc1`, for which the growth in [1] was 97.1%; in [2], 69.9%; in assay [3], 84.8%; in assay [4], 75.2%; in assay [5], 113%; in assay [6], 78%. Moreover, the growth is 60.4% in [7]; 90.6% in [8]; 101% in assay [9]; 89.4% in [10]; 79.9% in [20]; 88.3% in assay [11]. In addition, the growth in [13] was 97.7%; in [14] it was 91.3%; in assay [15], 52.1%; in [16] it was 47.3%; in [17] it was 49.5%; in assay [18], 71.9%. Further, the growth in assay [19] was 172%.

Source of the values: PubChem BioAssay (NCI).
